Measured values taken from the supplement of paper PMC10681739.

Legend:
ETS1 [1] = biological target: T1, ETS1 (UniProt P14921); test: ETS1 binding intensity (PBM fluorescence), ETS1 alone (arbitrary fluorescence units); higher = stronger binding; conditions: ETS1 concentration 1 nM; RUNX1 concentration 0 nM
T1 sequence: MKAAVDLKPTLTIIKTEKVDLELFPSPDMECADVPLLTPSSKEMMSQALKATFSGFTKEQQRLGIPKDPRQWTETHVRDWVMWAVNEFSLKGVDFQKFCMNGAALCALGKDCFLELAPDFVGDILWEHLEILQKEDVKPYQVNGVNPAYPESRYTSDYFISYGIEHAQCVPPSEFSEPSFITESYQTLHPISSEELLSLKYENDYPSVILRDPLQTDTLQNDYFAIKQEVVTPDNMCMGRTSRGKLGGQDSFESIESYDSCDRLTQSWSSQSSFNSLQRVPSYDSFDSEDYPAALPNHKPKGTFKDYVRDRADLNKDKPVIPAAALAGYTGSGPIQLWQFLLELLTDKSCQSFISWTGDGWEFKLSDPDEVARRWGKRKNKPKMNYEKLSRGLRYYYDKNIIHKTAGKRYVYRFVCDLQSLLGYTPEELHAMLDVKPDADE

ETS1 [2] = biological target: T1, ETS1; test: ETS1 binding intensity (PBM fluorescence) in presence of RUNX1, normalised to ETS1-only experiment (arbitrary fluorescence units); higher = stronger binding; conditions: ETS1 concentration 1 nM; RUNX1 concentration 25 nM
RUNX1 [3] = biological target: RUNX1 (UniProt Q01196); test: RUNX1 binding intensity (PBM fluorescence) in presence of ETS1, normalised to RUNX1-only experiment (arbitrary fluorescence units); higher = stronger binding; conditions: RUNX1 concentration 2 nM; ETS1 concentration 25 nM
Procedure: (§1)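 Cooperative gcPBM on 36-bp genomic probes with neighbouring ETS1 and RUNX1 sites. Recombinant human RUNX1 (2 nM) was incubated alone or with ETS1 (25 nM) and detected with anti-RUNX1 antibody plus Alexa488 secondary. Values are medians over 4 replicate spots; the RUNX1+ETS1 data were normalised to the RUNX1-only data. The probes sit in constant array flanks that are not printed.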

RUNX1 [4] = biological target: RUNX1 (UniProt Q01196); test: RUNX1 binding intensity (PBM fluorescence), RUNX1 alone (arbitrary fluorescence units); higher = stronger binding; conditions: RUNX1 concentration 2 nM; ETS1 concentration 0 nM
Procedure: as §1
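Throughout, for RUNX1 binding intensity (PBM fluorescence) in presence of ETS1, normalised to RUNX1-only experiment: Full-length recombinant human ETS1 or RUNX1 bound to double-stranded 36-bp genomic probes on microarrays, detected by protein-specific primary antibody and Alexa488 secondary, spot fluorescence as median of four replicate spots.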
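Throughout, for RUNX1 binding intensity (PBM fluorescence), RUNX1 alone: Full-length recombinant human RUNX1 bound to double-stranded 36-bp genomic probes on a high-density microarray, scored as Alexa488 fluorescence per spot via anti-RUNX1 antibody, median of four replicate spots.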

Sequence of RUNX1 (Q01196 whole entry): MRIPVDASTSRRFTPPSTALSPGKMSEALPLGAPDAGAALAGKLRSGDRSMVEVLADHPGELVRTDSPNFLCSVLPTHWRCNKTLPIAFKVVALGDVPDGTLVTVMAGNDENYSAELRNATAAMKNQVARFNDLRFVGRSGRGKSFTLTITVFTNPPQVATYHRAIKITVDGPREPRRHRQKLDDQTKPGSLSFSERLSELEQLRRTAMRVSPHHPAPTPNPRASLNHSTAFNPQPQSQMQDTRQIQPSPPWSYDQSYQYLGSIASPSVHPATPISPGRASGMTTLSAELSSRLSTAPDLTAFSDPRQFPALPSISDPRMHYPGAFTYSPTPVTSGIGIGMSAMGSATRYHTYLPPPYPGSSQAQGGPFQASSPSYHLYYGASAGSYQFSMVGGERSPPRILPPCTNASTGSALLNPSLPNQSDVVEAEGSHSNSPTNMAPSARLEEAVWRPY

| Sequence | ETS1 binding intensity (ETS1 [1]) | ETS1 binding intensity (ETS1 [2]) | RUNX1 binding intensity (RUNX1 [3]) | RUNX1 binding intensity (RUNX1 [4]) |
| --- | --- | --- | --- | --- |
| TAAGTGCAGGAAACGGCTGTGTGGGTGTCAGTGATT | 1350 | 1310 | 906 | – |
| AAAGAACTTCCTGAGGTGCTTGAGGTTAGGCTATGG | 487 | 498 | 1660 | 727 |
| GTAAACTAGCTCTTCCGGTCTGTGGCCCTCACAGGA | 2840 | 3250 | 1500 | 824 |
| GAAGCCCAACAGGATGCCGAGTAACCACCCACTGAA | 1040 | 1120 | 924 | 822 |
| GTGTGAAGGAAGTGTGAGATCAAACCACAGCTGGGT | 457 | 901 | 947 | – |
| TCTCTTCCGTTCTCTGGTAGCTTTGTGGTAGCTTTG | 369 | 534 | 2710 | 1350 |
| TGAGCTCAGGCCGGAAGCGGTGGATGATGGCACACA | 9910 | 8670 | 1560 | – |
| GCAGGGGCCCATTTCCTGCCACAAGCCCACACAGGA | 1390 | 1280 | 1750 | 749 |
| TGTTTTCGCTCTTCCTGGCCTTGCGGGCAGCCAGGA | 390 | 783 | 1510 | – |
| AAATCACGTACCCGGAAACCACATGCACAGAAGTGG | 2010 | 2930 | 1550 | – |
| ACCCCAAGCCCAGGATGTGGTTTGGCCACTATTGAG | 727 | 4450 | 2030 | – |
| CCAGCAAAGGAAGCTTGGTCAACCACAGCAGCCTGT | 393 | 463 | 891 | – |
| GGATGACATCCGGCACCAACTTAACCACTAATCTCA | 615 | 1690 | 2410 | 947 |
| TGCAAGAGGAAGCTGGGGTTTGTGGTTCATGTTTTG | 528 | 1000 | 1390 | 874 |
| GTGGGGCGGGCTTCCGGCGCTCCCACCGCGAGCCGA | 921 | 1050 | 1500 | 790 |
| CGCCCACCACTTCCTGCTGGCGGTCGGCAAGCGTTG | 1430 | 2240 | 8670 | 1020 |
| TTTTGCCCAACAGGATGTGGTTTCTAAAGCAGACGG | 6620 | 31600 | 18500 | 1290 |
| TGACGGCAGGCAGGATGTGGTGAGACAAATCCACTC | 4070 | 8840 | 2660 | 904 |
| GGTGGCCGCCGGAAGTGTGACCGCGGGAGGGGAGTG | 7650 | 25500 | 2690 | – |
| GCGCCCCGCTTCCGGGGCCGCCCTAAACCGCGGCCG | 944 | 2870 | 3790 | 1520 |

| Sequence | ETS1 binding intensity (ETS1 [1]) | ETS1 binding intensity (ETS1 [2]) | RUNX1 binding intensity (RUNX1 [3]) | RUNX1 binding intensity (RUNX1 [4]) |
| --- | --- | --- | --- | --- |
| CCGCTGACATCCGCTTGGCCTGCGGCTTCTTTCTGT | 715 | 1030 | 2740 | – |
| GTGCTGAGCAGCTTCCCGTCTGCGGTGAAGACAGCC | 396 | 1040 | 1930 | – |
| AGCGGCCGAAGGAAGTGACGTTTGCGGCAGTAAGGC | 997 | 1450 | 1300 | – |
| CCAACAGTACCCTTCCTCCCTTAACCACAAGACTGA | 445 | 2090 | 6290 | 5500 |
| TCGCTTCCGGTGTCGGTTACAGACTGTGGTTGCCAT | 3090 | 6190 | 3330 | – |
| CCACCGTCCCCGGAAATAACCGCGCCTGCCTCTCAA | 1940 | 3290 | 2090 | – |
| AATATACGGTGAGGATGTGGGCAAAAAACAAAGAGG | 1060 | 1270 | 965 | 809 |
| GGGCGGAAGTGCGTCACTATGTCCGACCCGCAGTGC | 1630 | 2050 | 1010 | 706 |
| ATCTTAAGTGTTTCCTGACACCACAAATCCCCAAAC | 501 | 507 | 1020 | – |
| AGCTTCCTGTTTGGCCTTGCTGATGTCACCGCATTA | 729 | 1090 | 2360 | – |
| AAATCACATACCCGGAAACCACATGCACAGAAGTGG | 1480 | 3060 | 2090 | 1090 |
| AAAACAACTCCAGGATGTGGTTTTACTCAGAATGTA | 1310 | 7410 | 2710 | – |
| GTGACGGATATCCACCGGGCCCTGTGGTTTCCAACA | 394 | 1200 | 986 | 822 |
| ACAGTCGCACCGGAAGCTGCCCGCGGTGTTGACACA | 8580 | 11300 | 1360 | 700 |
| CTCCACCGGATGCAGCAATGAAGGCCGCAGGAATGG | 3160 | 3990 | 1130 | 712 |
| TGGCTGTCACTTCCTGTCCCACTGTGGTTCCTGGGA | 4940 | 5740 | 1820 | 763 |
| ACCAGCCCAGGAAGCATCTGCGGTTCAAGTGGCCAC | 452 | 1470 | 1750 | – |
| AGCGCTTCCTGGCTCCGGCCCCGCCCCTGCGGTCGG | 484 | 1110 | 1880 | – |
| GAAGCGGAAGTCGCTGAGGGGTGGTGAAGCGGTTGG | 1930 | 2420 | 1010 | – |
